From PubChem BioAssay (NCI)
Compounds without any hit were thinned out: in the full panel of roughly 83,000, 20% have a hit.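 Plates (96-well) were seeded with cells, treated with compound at one concentration, and incubated for 48 hours before percent growth was determined.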 Unmarked numbers belong to inactive results. The source made the active and inactive calls. How the source made its calls: active means growth percent below 10; inactive means the rest.

Columns and labels:
Experiment in all cases: NCI-60 one-dose screen, 48 h (100 = growth as untreated, 0 = no growth, -100 = all killed)
Conditions in all cases: 10 µM unless noted
SK-MEL-2 melanoma = system: SK-MEL-2 melanoma
EKVX NSCLC = system: EKVX NSCLC
SN12C renal = system: SN12C renal
UO-31 renal = system: UO-31 renal
TK-10 renal = system: TK-10 renal
ACHN renal = system: ACHN renal
CAKI-1 renal = system: CAKI-1 renal
A498 renal = system: A498 renal
CCRF-CEM leukemia = system: CCRF-CEM leukemia
MOLT-4 leukemia = system: MOLT-4 leukemia

| Compound | growth (SK-MEL-2 melanoma) | growth (EKVX NSCLC) | growth (SN12C renal) | growth (UO-31 renal) | growth (TK-10 renal) | growth (ACHN renal) | growth (CAKI-1 renal) | growth (A498 renal) | growth (CCRF-CEM leukemia) | growth (MOLT-4 leukemia) |
| --- | --- | --- | --- | --- | --- | --- | --- | --- | --- | --- |
| CCCCSCC(=O)c1ccccc1 | 85.2% | 99% | 103% | 85% | 86.1% | 101% | 94.4% | 106% | 91.9% | 92.9% |
| CCOC(=O)/C=C/c1c(C)[nH]c(=O)[nH]c1=O | 30.1% | 77.6% | 95.4% | 102% | 95.5% | 1.8% (active) | 63.8% | 111% | 89.3% | 61.3% |
| CCCCCCNc1nc(NCCCCCC)c2[nH]c(NCCCCCC)nc2n1 | 30.2% | 44% | 26.5% | 80.9% | 116% | 100% | 74.1% | 40.3% | -29.6% (active) | -12.5% (active) |
| COc1cc(C(=O)/C=C/c2c(-c3cccs3)nc3ccccn23)cc(OC)c1OC | 10.7% | 4.84% (active) | 4.93% (active) | 10.7% | 0.55% (active) | -23.4% (active) | -5.58% (active) | -21.8% (active) | 12.3% | -0.559% (active) |
| NNC(=S)N/N=C/c1ccccn1 | 59.6% | 31.6% | 30% | 14.7% | 46.9% | 17% | 14.2% | 70.4% | 12% | 12% |
| O=C1Nc2ccccc2C2c3cccn3-c3ccccc3N12 (stereo not given) | 52% | 81.8% | 90.3% | 70.4% | 73.1% | 94.8% | 80.8% | 73.9% | 80.9% | 77.5% |
| CCN1C(=S)N(CC)C2C1NC(=S)N2/N=C/C=C/c1ccccc1OC (stereo not given) | 46.7% | 49.3% | 28.5% | 43.5% | 71.4% | 33.7% | 34.1% | 16.3% | 12.2% | 17.7% |
| CN(C)c1ccc(C(=NO)c2ccc(N(C)C)cc2)cc1 | -23% (active) | 50.8% | 45.5% | 67.1% | 56.6% | 50.9% | 24.1% | 31.3% | 38.3% | 31.7% |
| COc1ccc2nc(Cl)c(/C=C/C(=O)c3ccc(NC(=O)CSc4nnc(-c5ccc(Cl)c(Cl)c5)n4-c4ccccc4)cc3)cc2c1 | 87.6% | 93.2% | 88.2% | 79.3% | 100% | 103% | 77.6% | 87% | 90.8% | 86.4% |
| N#Cc1nc2c(S(=O)(=O)c3ccccc3)c(N)n(Cc3cccnc3)c2nc1C#N | 111% | 76.7% | 138% | 58.4% | 99.2% | 96.2% | 96.3% | 104% | 35.3% | 50% |
| CCN=C1C=CC(=C(c2ccc(N(C)C)cc2)c2ccc(N(C)C)cc2)c2ccccc21 | -39.5% (active) | -6.63% (active) | -22.2% (active) | -42.9% (active) | -3.47% (active) | -9.84% (active) | 0.419% (active) | 13.3% | 9.37% (active) | 9.89% (active) |
| CCN(CC)CCN(CCN(CC)CC)c1ccccc1 | 106% | 97.2% | 78.5% | 66.4% | 102% | 95.7% | 86.6% | 94.5% | 93.3% | 89.8% |
| O=C1/C(=C/c2ccc(C(F)(F)F)cc2)COc2ccc(O)c(O)c21 | 98% | 52.3% | -58.6% (active) | -98.9% (active) | 11.9% | -57.6% (active) | -23.6% (active) | 116% | -3.75% (active) | -1.49% (active) |
| CCC(C)Nc1ccc(NC(C)CC)cc1 (stereo not given) | 91.6% | 86% | 19.8% | 84.4% | 107% | 85.5% | 96.2% | 97.5% | 79% | 59.1% |
| C#CCOc1ccc2ncnc(Nc3cccc(NC(=O)CCl)c3)c2c1 | 69.7% | 92.9% | 69.4% | 59.5% | 73.4% | 65.8% | 81.2% | 89.1% | 16.1% | 18.1% |
| COc1ccc(C/C(C)=C(\c2ccc(O)cc2)c2ccc(OCCN3CCCC3)cc2)cc1 | 100% | 101% | 100% | 86.1% | 121% | 97.1% | 97% | 91.7% | 92.3% | 85.3% |
| NC(CSC(c1ccccc1)(c1ccccc1)c1ccc2c(c1)OCO2)C(=O)O (stereo not given) | -14.6% (active) | 43.4% | 36.7% | 53% | 69.8% | 53% | 37% | 34.3% | -6.86% (active) | 7.18% (active) |
| CCOC(=O)n1cc(-c2nonc2-c2cn(C)c3ccccc23)c2ccccc21 | 37.3% | 55.7% | 45.1% | 42.9% | 63.2% | 43.2% | 29.4% | 15.2% | 21.6% | 23.2% |
| Cc1cscc(C)c1=S | 11.9% | 110% | 87.5% | 70.5% | 92.4% | -5.99% (active) | 51.2% | 128% | 91.1% | 81.2% |
| C=C1C(=O)O[C@H]2[C@H]1CC/C(CNC(=O)c1cc3ccccc3[nH]1)=C\CC[C@@]1(C)O[C@@H]21 | -60.8% (active) | 14% | -43.3% (active) | -73.5% (active) | -89.9% (active) | -77.6% (active) | -60.4% (active) | -63.4% (active) | -35.7% (active) | -35.5% (active) |
| CCCCCn1sc(=O)n(Cc2ccc(CNC(=O)OCc3ccc4c(Cl)cc(Cl)c(O)c4n3)cc2)c1=O | 90.1% | 86% | 51.4% | 11.6% | 68.8% | 28.9% | 55% | 80.7% | 34.4% | 31.8% |
| Cc1cc2nc3c4ccccc4n(CCN(C)C)c3nc2cc1C | 11% | 18.1% | 16.9% | -12% (active) | 26.7% | -26.5% (active) | -3.55% (active) | -15.2% (active) | 10.3% | 4.73% (active) |
| CCc1cccc(Sc2cc(C(=O)N3Cc4ccc(OCCN(C)C)cc4C3)ccc2O)c1 | 88.2% | 39.2% | 63.9% | 56.5% | 63.2% | 58.2% | 83.5% | 42.2% | 29.2% | 25% |
| COC(=O)C1=Nc2ccc(F)cc2/C1=C\c1sc(Nc2ccc(O)cc2)nc1O | 47.3% | 89.8% | 85.7% | 62.6% | 96.9% | 84.9% | 55.5% | 42.4% | 28.2% | 30.4% |
| CC(=O)c1c(Nc2ccc(F)c(F)c2F)[nH]c2c(F)cc(F)cc2c1=O | -52.6% (active) | 9.73% (active) | 1.04% (active) | 4.44% (active) | 12.7% | 0.167% (active) | -10.4% (active) | -33.4% (active) | 6.3% (active) | -3.98% (active) |
| Cc1ccc(/C=C/C(=O)c2ccc(NC(=O)CSc3nc4c([nH]3)c(=O)n(C)c(=O)n4C)cc2)c(C)c1 | 91.9% | 78.1% | 57.1% | 70.4% | 83.5% | 38.8% | 48.1% | 40.2% | 65.3% | 62.1% |
| C=C(CO)[C@@H]1CC[C@]2(COC3CCCCO3)CC[C@]3(C)[C@H](CC[C@@H]4[C@@]5(C)C=C(C=O)C(=O)C(C)(C)[C@@H]5CC[C@]43C)[C@@H]12 (stereo not given in full) | -57.3% (active) | -82.8% (active) | -67.3% (active) | -96.9% (active) | -96.2% (active) | -100% (active) | -76% (active) | -97.7% (active) | -62.9% (active) | -32.2% (active) |
